# This is a sample that favours compounds with a hit; in the whole collection about 2.8% have one here.
# MITF TRPM1 inh: MITF TRPM1 promoter inhibition in SK-MEL-5 cells. SK-MEL-5 TRPM1 promoter luciferase, 24 h. inhibition, % at 12.5 µM. 0.83% of 330,000 active;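 active means mean inhibition across replicates of 60% or more, whatever share of single replicates reaches that level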
# CF NFkB block: inhibitors of cystic fibrosis induced NF-kB. inhibition, % at 5 µM. 0.86% of 360,000 active. KKLEB NF-kB-GFP reporter, PAF-induced, GFP fluorescence overnight;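 active means at least 50% inhibition at 5 µM, scaled per plate between neutral and stimulator controls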;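 further: PAF is a Pseudomonas aeruginosa culture filtrate used as stimulus; plate controls were PAF-stimulated DMSO wells for no effect and unstimulated DMSO wells for full effect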
# HIF-2a inh: HIF-2a inhibition. 786-0 RCC cells HIF-2a reporter, luciferase luminescence, overnight. inhibition, % at 18.8 µM. 0.72% of 360,000 active;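 active means inhibition of the luminescence signal of 40% or more relative to plate controls, in a single-dose primary screen at 18.75 µM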
# KKLEB cytotox: counter-screen for CF NF-kB inhibitors: cytotoxicity; AID 602141; KKLEB CF airway cells viability, ATPlite luminescence, overnight; active compounds read low; cells stimulated with P. aeruginosa culture filtrate; 0.36% of 360,000 active; activity change (cytotoxicity), % at 5 µM;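 active means corrected activity change at or below -50% at 5 µM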
# Shn3 inh set2: reduces Shn3 3'UTR luciferase signal in osteoblasts; Clone20 osteoblast Shn3 3'UTR firefly luciferase, 24 h; inhibition, % at 12.5 µM; 0.52% of 360,000 active; AID 588674;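 active means mean inhibition of at least 75% with every replicate also reaching 75%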;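 further: 0% = median of neutral control wells and 100% = pilot-screen positive control compound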
# Peg3 promoter: Peg3 promoter activity inhibition | 1.7% of 360,000 active | HeLa PEG-Prom luciferase reporter, luminescence, overnight | inhibition, % at 20 µM;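 active means inhibition of at least 50% at 20 µM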
# Mdm2-MdmX confirm: Mdm2/MdmX (human) interaction inhibition, confirmed; shares compounds with HIF-2a inh; SaOS-2 split-luciferase Mdm2/MdmX complementation, luminescence; inhibition, % at 8 µM; 99% of 740 active;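 active means mean inhibition of the luminescence signal across two replicates at or above 26 percent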
# HIF-2a inh conf: confirmation of HIF-2a inhibitors | shares compounds with HIF-2a inh | 786-0 RCC cells, HIF-2a luciferase reporter luminescence, overnight | inhibition, % at 18.8 µM | 56% of 1,800 active;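 active means mean inhibition across four replicates of at least 40 percent at the single tested concentration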
# HIF-1a cs: counter-screen for HIF-2a inhibitors: HIF-1a inhibition in MiaPaCa-2 cells | shares compounds with HIF-2a inh | MiaPaCa-2 HIF-1a luciferase reporter, desferoxamine, overnight | inhibition, % at 18.8 µM | 72% of 1,800 active | AID 651589;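 active means mean inhibition of the reporter signal across four replicates at the single tested dose of 50% or more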
# An asterisk follows results filed as active; ? = inconclusive; . = no result shown; ! = not active in a repeat.
SMILES,MITF TRPM1 inh,CF NFkB block,HIF-2a inh,KKLEB cytotox,Shn3 inh set2,Peg3 promoter,Mdm2-MdmX confirm,HIF-2a inh conf,HIF-1a cs
COc1ccc(NC(=O)N(C)C[C@H]2Oc3ccc(NS(=O)(=O)c4cccs4)cc3C(=O)N([C@@H](C)CO)C[C@@H]2C)cc1,4,-12,-5,-6,-25,-13,.,.,.
O=C(NCCN1C(=O)S/C(=C\c2ccc(Cl)c([N+](=O)[O-])c2)C1=O)C1=COCCO1,29,8,44*,16,6,93*,.,-2,104*
COc1ccc(-c2cc(=O)oc3cc(OC(C)C(=O)NC4CC4)ccc23)cc1 (stereo not given),-9,1,11,4,-1,23,.,.,.
CCCC[C@@H](CN[C@H](C)CNC)NCC1CCC(C(C)(C)C)CC1 (stereo not given in full),.,.,.,.,.,.,103*,.,.
COc1ccc2cc(C(C)C(=O)O)ccc2c1 (stereo not given),-7,-8,10,-4,-9,4,.,.,.
Oc1ccc2ccccc2c1/C=N/Nc1nnc(-c2ncc[nH]2)c2ccccc12,21,7,-32,-6,92*,46,92*,.,.
CC(C)n1cnc2c(NCc3ccccc3)cc(N[C@H](C)CO)cc21,73*,15,-29,-18,42,67*,89*,.,.
Cc1ccc(-n2cc(CNCCn3nc(C)cc3C)c(-c3ccc(F)cc3)n2)cc1,-13,11,-19,-24,-12,-24,.,.,.
COc1ccc(-c2cc(NC=O)c3ncc(-c4cccc(C(F)(F)F)c4)n3c2)cc1OC,.,27,-5,-14,-28,29,.,.,.
CCOC(=O)c1c(C)[nH]c(C(=O)Nc2ccc(NC(C)=O)cc2)c1C,16,3,88*,4,22,2,.,96*,84*
CCC(=O)N1CCN(c2ccc(NC(=O)c3ccc([N+](=O)[O-])o3)cc2Cl)CC1,87*,86*,94*,-58*,96*,114*,.,51*,90*
O=C(NCCc1ccccc1)C(c1cccs1)N(C(=O)CCl)c1ccc(Cl)cc1 (stereo not given),86*,105*,92*,-89*,57,109*,103*,97*,108*
COC(=O)c1cc(=O)n(CCc2ccc(OC)c(OC)c2)c(=Nc2ccc(F)c(Cl)c2)s1,7,27,75*,-8,50,99*,.,23,96*
COc1cccc(C(=O)Nn2c(-c3cccs3)nc3ccccc3c2=O)c1OC,17,-10,11,-20,-11,22,.,.,.
CCCCCCn1cc(CN2CC(N3CCN(CCN(C)C)CC3)CS2(=O)=O)nn1 (stereo not given),.,.,22,.,.,.,.,.,.
CCCCCCCCNCCS(=O)(=O)NCCCCCCCC,29,19,51*,-22,13,95*,.,10,106*
CC1(C)C(=O)Nc2ccccc2N1C(=O)Cn1ncc(Cl)c(Cl)c1=O,3,7,5,6,-18,40,58*,.,.
O=C(/C=C/c1ccccc1)CC(O)(c1ccccc1)C(F)(F)F (stereo not given),31,53*,73*,-58*,-14,105*,.,44*,104*
C=CS(=O)(=O)N(Cc1ccccc1Br)[C@H](CO)CC(C)C,-12,25,41*,-14,-14,56*,.,22,27
O=C(Nc1ccc(OC(F)(F)F)cc1)N1CCN(c2ccnc3cc(Cl)ccc23)CC1,15,3,43*,-7,75,26,.,11,45
COc1ccc(CCN(C(=S)Nc2ccccc2)C2CC(=O)N(c3ccccc3)C2=O)cc1 (stereo not given),-6,-7,-4,1,22,0,.,.,.
COC(=O)c1ccccc1NC(=O)CSc1nc(Nc2ccccc2)nc(N2CCOCC2)n1,-51,23,41*,2,22,23,.,28,70*
CCCn1c(C)cc(C(=O)COC(=O)c2ccc[nH]c2=O)c1C,11,-5,42*,-10,0,-6,.,36,14
O=C(CCl)N(c1ccccc1)C1CCS(=O)(=O)C1 (stereo not given),?,9,31,-2,5,103*,103*,.,.
